# Laboratory results taken from PubChem BioAssay (NCATS).
# Records with an inconclusive call do not appear. Unmarked numbers belong to inactive results. Activity calls are given as the source filed them. Calls follow the shape of the dose curve; as a rule, active = well fitted inhibition curve with a large enough effect; inconclusive = small, poorly fitted or top-dose-only effect; inactive = no such curve, though single readings can be large or run the other way.
# Experiment: BET inhibitor-based combinations targeting novel dependencies in MECOM-rearranged (r) AML: OCI-AML3 cell line (AID 2202232); also: nearly all actives have a fitted effect of over 35% in size;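 as to viability (% of control): plate controls were DMSO vehicle wells for no effect and wells without cells for full effect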
# Settings: CellTiter-Glo luminescence, 48 h; Potency: OCI-AML3 viability; series mostly up to 46 µM; viability (% of control): at the top concentration
# Method in brief: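 Here, 11-point titrations of each agent were applied to 500 seeded cells and incubated 48 hr; CellTiter-Glo signal, scaled against DMSO and empty wells, was integrated as AUC, then Z-scored within the individual line.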
# Potency is read from the fitted curve at half-maximal effect.
Compound,viability (% of control),Potency
CNC(=O)c1cc(COc2nnc(Nc3ccc(Cl)cc3)c3ccoc23)ccn1,93.9%,–
CCOC(=O)N1c2ccc(C(F)(F)F)cc2[C@@H](N(Cc2cc(C(F)(F)F)cc(C(F)(F)F)c2)C(=O)OC)C[C@H]1CC,–,4.68 µM (active)
C[C@]12CCC(=O)C=C1[C@@H]1C[C@@H]1[C@H]1[C@@H]3[C@@H]4C[C@@H]4[C@@]4(CCC(=O)O4)[C@@]3(C)CC[C@@H]12,–,8.33 µM (active)
C[C@]1(c2nc3c(C(N)=O)cccc3[nH]2)CCCN1,–,8.33 µM (active)
O=C(Cc1cccc(OC(F)(F)F)c1)Nc1ccc(CCCCc2nnc(NC(=O)Cc3ccccn3)s2)nn1,60.4%,–
CN1C(=O)C[C@H](C(=O)N[C@@H](Cc2cnc[nH]2)C(=O)N2CCC[C@@H]2C(N)=O)NC1=O,–,18.6 µM (active)
COC(=O)C1=C(C)NC(C)=C(C(=O)OCCN2CCN(C(c3ccccc3)c3ccccc3)CC2)C1c1cccc([N+](=O)[O-])c1 (centres undefined),–,20.9 µM (active)
Cn1c(Nc2ccc(C(F)(F)F)cc2)nc2cc(Oc3ccnc(-c4ncc(C(F)(F)F)[nH]4)c3)ccc21,–,2.95 µM (active)
Nc1nc(=O)n([C@H]2C[C@H](O)[C@@H](CO)O2)cc1F,–,0.132 µM (active)
CC(C)c1ccccc1Cc1cc(C(=O)Nc2ccc(S(=O)(=O)c3ccccc3C(C)(C)C)cc2)c(O)c(O)c1O,–,4.68 µM (active)
O=C1c2cccc(O)c2C(=O)c2c(O)cc(CO)cc21,118%,–
OC[C@H](Cc1ccccc1)Nc1nc(Oc2ccc3c(c2)CCC3)nc2c1ncn2Cc1ccc(-c2ccccc2)cc1,–,8.33 µM (active)
CC(C)Cn1cnc2c(N)nc3ccccc3c21,117% [at 15.6 µM],–
COc1cccc2c1CCCC2CCCN1CCN(C2CCCCC2)CC1 (centres undefined),–,11.8 µM (active)

# Experiment: BET inhibitor-based combinations targeting novel dependencies in MECOM-rearranged (r) AML: MV-4-11 cell line (AID 2202233); also: nearly all actives have a fitted effect of over 45% in size;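 as to viability, % of control: plate controls were DMSO for no effect and blank wells for full effect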
# Settings: MV-4-11 AML viability, CellTiter-Glo luminescence, 48 h; series mostly up to 46 µM; viability, % of control: at the top concentration
# Method in brief: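 Normalized to DMSO and empty-well controls, the luminescence data from CellTiter-Glo after 48 hr drug exposure were fitted across 11 concentrations. Reported metrics are area under the dose-response curve and its Z-transformed form.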
Compound,Potency,"viability, % of control [%]"
CC(C)(C)OC(=O)CN(Cc1ccc(Cl)cc1)Cc1ccc([N+](=O)[O-])s1,18.6 µM (active),–
Nc1ncnc2c1ncn2[C@@H]1O[C@H](CO)[C@@H](O)[C@@H]1O,–,104
COc1cccc([C@@H](C)NCCCc2ccccc2Cl)c1,20.9 µM (active),–
C[C@@H]1C[C@H]2[C@@H]3CCC4=CC(=O)C=C[C@]4(C)[C@@]3(Cl)[C@@H](O)C[C@]2(C)[C@@]1(OC(=O)c1ccco1)C(=O)CCl,23.5 µM (active),–
O=C1CCc2ccc(OCCCCN3CCN(c4cccc(Cl)c4Cl)CC3)cc2N1,16.6 µM (active),–
COc1ccc(C=Cc2cc(OC)c(OC)c(OC)c2)cc1NC(=O)[C@H](N)CO,0.296 µM (active),–
O=c1c(-n2ccnn2)c[nH]n1-c1cc(N2CCOCC2)ncn1,20.9 µM (active),–
C[C@]12CCC(=O)C=C1[C@@H]1C[C@@H]1[C@H]1[C@@H]3[C@@H]4C[C@@H]4[C@@]4(CCC(=O)O4)[C@@]3(C)CC[C@@H]12,16.6 µM (active),–
O=c1c(O)c(-c2ccc(O)c(O)c2)oc2cc(O)ccc12,2.63 µM (active),–
CN1CCC(=C2c3ccccc3CCc3sccc32)CC1,33.2 µM (active),–
O=C1NC(=O)C(c2c[nH]c3ccccc23)=C1c1c[nH]c2ccccc12,2.63 µM (active),–
CCOc1ccccc1N=Nc1c(C)[nH]n(-c2nc(-c3ccccc3)cs2)c1=O,–,122
CCn1c(-c2nonc2N)nc2cnc(Oc3cccc(NC(=O)c4ccc(OCCN5CCOCC5)cc4)c3)cc21,0.332 µM (active),–
Nc1nc(=O)n([C@H]2C[C@H](O)[C@@H](CO)O2)cc1F,0.0148 µM (active),–
CC(C)c1ccccc1Cc1cc(C(=O)Nc2ccc(S(=O)(=O)c3ccccc3C(C)(C)C)cc2)c(O)c(O)c1O,10.5 µM (active),–
CC[C@@]1([C@@H]2O[C@@H]([C@H]3O[C@@](O)(CO)[C@H](C)C[C@H]3C)C[C@H]2C)CC[C@H]([C@]2(C)CC[C@]3(C[C@H](O)[C@@H](C)[C@@H]([C@@H](C)[C@@H](OC)[C@H](C)C(=O)O)O3)O2)O1,0.574 µM (active),–
O=C(O)Cc1cccc(OCCCN(Cc2cccc(C(F)(F)F)c2Cl)CC(c2ccccc2)c2ccccc2)c1,20.9 µM (active),–
C[C@H](NC(=O)[C@@H](O)c1cc(F)cc(F)c1)C(=O)N[C@@H]1C(=O)N(C)c2ccccc2-c2ccccc21,–,72.6
CCc1nc(N)nc(N)c1-c1ccc(Cl)cc1,14.8 µM (active),–
Oc1ccc(OCc2ccccc2)cc1,9.34 µM (active),–
COc1cc2ncnc(Nc3cccc(Br)c3)c2cc1OC,9.34 µM (active),–
COc1ccc(Nc2cc(-c3cnc(N)nc3)nc(N3CCOCC3)n2)cn1,5.25 µM (active),–
O=C(Nc1ccccc1Br)N[C@@H]1CCN(c2ccc(C(F)(F)F)cn2)C1,–,99.3
COc1ccc(-c2cc(=O)c3c(O)cc(O)cc3o2)cc1O,5.25 µM (active),–
COc1cccc2c1CCCC2CCCN1CCN(C2CCCCC2)CC1 (centres undefined),16.6 µM (active),–
